Screen size: about 48,000 compounds; about 13,000 (27%) showed an effect of 50% or more. The list shows a part of the results.
System: Wolbachia pipientis
Assay: Anti-Wolbachia Cell-Based Screen
Format: functional
Design: scale not given: in the data most compounds retested in dose-response had high values
Conditions: 5 µM

| Compound | Percent Effect |
| --- | --- |
| CC(C)Cc1cc(C(=O)N2CC(OCc3ccccc3F)C2)n(C)n1 | 4.315% |
| CCOc1ccnc(N2CCCN(c3nc(CC)ns3)CC2)n1 | 2.862% |
| COc1ccc(C2CCCN2C(=O)Nc2ccc(OC)nc2)cc1 (configuration not stated) | 2.775% |
| COCCn1c2c(ccc1=O)CCN(C(=O)Cc1ccsc1)CC2 | 97.29% |
| Cc1cccc(CNc2cncc(-n3cccn3)n2)c1 | 4.61% |
| CCOc1ccccc1OC1CCN(Cc2ccn(C)c(=O)c2)CC1 | 96.61% |
| CN1CCC(N(C)C[C@H]2CC[C@@H](Cc3cccc(CO)c3)O2)CC1 | -29.03% |
| COc1nc2c(cc1C(=O)N1C[C@@H](N)C[C@H]1C(=O)NC(C)C)CCC2 | 2.559% |
| COc1ccc(-c2cc3cccn(CC(=O)N4CCOCC4)c-3n2)cc1 | 153.8% |
| CC(CNC(=O)CCc1ccccn1)c1ccsc1 (configuration not stated) | 1.276% |
| CN(CC(O)C1CC1)C(=O)Nc1ccc(F)c(-n2cccc2)c1 (configuration not stated) | 2.69% |
| CC(=O)N1N=C(Cc2ccccc2)OC1C(=O)NCC(C)C (configuration not stated) | 119.9% |
| c1cncc(N2CCOC3(CCCN(c4nncs4)C3)C2)c1 (configuration not stated) | -20.57% |
| CC(C)c1nccn1CC1CCCN1Cc1nc2ccccc2n1C (configuration not stated) | -4.978% |
| COCc1ncc(CN2CCN(C)C(=O)C2C)cn1 (configuration not stated) | 4.151% |
| COc1ccc(C2CC(=O)c3c(O)cc(O)cc3O2)cc1O (configuration not stated) | -2.499% |
| CN(C)C(=O)NCc1ncn2c1CN(Cc1ccco1)CCC2.O=C(O)C(F)(F)F | -2.342% |
| COc1ccc(CCC(=O)NCCN2CCC(c3cccs3)CC2)cc1 | 160.9% |
| COc1cc(C2C3=C(COC3=O)Nc3[nH]nc(C)c32)cc2c1OCO2 (configuration not stated) | -6.627% |
| NC(=O)c1ccc(-c2nc3c(c(=O)[nH]2)CCNC3)cc1 | -6.229% |
| Nc1ncccc1C(=O)NCc1ccc(Br)cc1 | 135.9% |
| Cn1cc(-c2nnc3sc(C4CCC4)nn23)cn1 | 131.8% |

| Compound | Percent Effect |
| --- | --- |
| CCc1ccc(S(=O)(=O)Nc2cn(C)cc(Br)c2=O)cc1 | -15.07% |
| CCCN(CC(=O)OC)C(=O)c1sc(C)nc1C | 1.933% |
| CSCC(=O)Nc1nccn1Cc1ccc(Br)cc1 | -2.171% |
| O=C(c1cccnc1O)N1CCCN(c2cccnn2)CC1 | -5.126% |
| Cn1nccc1C(=O)N1C[C@@H]2CN(S(C)(=O)=O)CCO[C@@H]2C1 | 115.5% |
| Cn1cc(CN2CC[C@@H]3[C@@H](CCC(=O)N3CCc3c[nH]cn3)C2)cn1 | 6.547% |
| Cc1c(C(C)NC2CCOCC2)cnn1-c1ccc(F)cc1F (configuration not stated) | -3.497% |
| O=C(N[C@@H]1CCC[C@@H](n2ccnc2)[C@@H]1O)c1ccc2c(c1)CCCC2 | 113.7% |
| CSc1ccccc1NC(=O)CCN1CCC(C(=O)N(C)C)CC1 | 8.025% |
| CC(C(=O)N1CCN(CCOc2ccccc2)CC1)n1cncn1 (configuration not stated) | -7.881% |
| Cc1cc(NC(=O)CN2CCc3cnc(C)nc3C2)on1 | -3.742% |
| COc1c(CNC2CCOc3c(F)cccc32)c(C)nn1C (configuration not stated) | -5.109% |
| COc1ccc(/C=C/CN2CCC3(C2)CN(C)C(=O)O3)cc1 (configuration not stated) | -32.82% |
| Cc1[nH]nc(CCC(=O)N2CCc3ncnc(NCCO)c3CC2)c1C | 77.14% |
| Cc1nc(CN2CCC3(CC2)CCN(C(=O)c2cscn2)C3)cs1.O=C(O)C(F)(F)F | -22.9% |
| Cc1nn(CCC(=O)NC(C(=O)O)c2c(C)n[nH]c2C)c(C)c1C (configuration not stated) | 9.182% |
| CNC(=O)COC1COC2(CCN(c3ccc(C#N)cc3)CC2)C1.O=C(O)C(F)(F)F (configuration not stated) | 4.884% |
| COCCn1ccnc1-c1[nH]cnc1C | 8.201% |
| CCN1CCOC(CNc2nccc(C(F)(F)F)n2)C1 (configuration not stated) | -2.512% |
| Cc1ccc(CNc2ccc(C(=O)N3CCNC(=O)C3)cn2)cc1 | 3.114% |
| Cc1cccc(CN2CCS(=O)(=O)[C@@H]3CCN(C(=O)C4CC4)CC[C@@H]32)n1.O=C(O)C(F)(F)F | 4.108% |
| CCCS(=O)(=O)N1C[C@@H]2COC[C@]2(CN2CCOCC2)C1.O=C(O)C(F)(F)F | -7.734% |

| Compound | Percent Effect |
| --- | --- |
| COc1ccccc1OCCNC(=O)NCc1nc(C)no1 | -10.03% |
| COCCOc1ccc(NC(=O)N2CCCC2c2ccncc2)cn1 (configuration not stated) | -3.019% |
| CN(C)CCOCc1cncc2c1CCN(C(=O)C1CCOCC1)C2.O=C(O)C(F)(F)F.O=C(O)C(F)(F)F | 112.9% |
| CC(NCc1cccnc1)c1cc2c(cc1Br)OCCO2 (configuration not stated) | -3.161% |
| COCC(=O)N1CCN(Cc2nnc(C(C)(C)C)o2)CC1 | -20.23% |
| CC(C)C1CN(C(=O)c2cc(F)cc3[nH]cnc23)CCS1 (configuration not stated) | 102.4% |
| CN(CC(=O)NCC(C)(C)c1ccc2c(c1)OCO2)c1cnccn1 | -4.592% |
| CC(C)(C)C(=O)N1CC[C@H]2NC(=O)N(c3ccc(F)cc3)C(=O)[C@H]21 | -4.362% |
| CCCNC(=O)CCNC(=O)N1CCC(=Cc2ccccc2)CC1 | 1.443% |
| COc1ccccc1N(C)S(=O)(=O)c1cc(C(=O)O)cs1 | 22.41% |
| CC(C)c1csc(C2CCCN(C(=O)c3ccc[nH]3)C2)n1 (configuration not stated) | 7.741% |
| OCCCN1CCc2onc(C(c3ccccc3)c3ccccc3)c2C1 | 6.435% |
| Cc1nc(N(C)C)ncc1C(=O)NCCc1csc(-c2cnccn2)n1 | -3.2% |
| CN(C)C(=O)N1CCC2(CC1)COCCN(c1ncccn1)C2 | 89.78% |
| NS(=O)(=O)CCNC(=O)C1(c2ccccc2)CC1 | -12.67% |
| CC(C)c1nnc(CN(C)C(c2ccc(F)cc2)c2cccnc2)o1 (configuration not stated) | 1.551% |
| COc1cc(N2CCn3cc(CNc4ccccn4)nc3C2)ncn1 | 0.6158% |
| CCc1cn[nH]c1C1CCCN(C(=O)c2cnc(NC(C)C)nc2)C1 (configuration not stated) | -3.348% |
| Cc1ccn(CCC(=O)NCc2ccc(C)o2)n1 | 96.24% |
| CSc1ccccc1CC1CCCS(=O)(=O)C1 (configuration not stated) | -14.28% |
| Cc1ccc(CN2CCCC3(CCCC(=O)N3)C2)s1.O=C(O)C(F)(F)F (configuration not stated) | -10.23% |
| Cc1ccc(NC2CCN(C(=O)CCC3CCCO3)CC2)nn1 (configuration not stated) | -9.533% |

| Compound | Percent Effect |
| --- | --- |
| Cc1occc1C(=O)NCC1OCCc2cn(C)nc21.O=C(O)C(F)(F)F (configuration not stated) | 115.2% |
| COCCN1C[C@@H]2CN(Cc3ccc(C)s3)CCC[C@]2(C(=O)O)C1.O=C(O)C(F)(F)F.O=C(O)C(F)(F)F | 111.2% |
| COCCNC(=O)c1ccnn1-c1ccc2ccccn12 | -19.09% |
| OCCNc1cc(-c2ccccc2)ncn1 | 107.4% |
| CCN(C(c1cccnc1)c1ccc(F)c(F)c1)S(C)(=O)=O (configuration not stated) | 5.552% |
| O=C(CC1CC1)NC[C@]12COC[C@H]1CN(c1ncc(F)cn1)C2.O=C(O)C(F)(F)F | -10.91% |
| Cc1cncc(C(=O)N2CCC3(CC2)NC(=O)CC3c2ccccc2)c1.O=C(O)C(F)(F)F (configuration not stated) | -43.74% |
| CCCOc1ccc(C(=O)N2CC[C@H]3CC[C@@H](C2)N3)cc1Cl | -21.75% |
| COC[C@@]12CC[C@@H](N3CCOCC3)C[C@H]1CCN(c1ncccc1F)C2 | -2.051% |
| CC(=O)c1ccc(N2CCCC(CO)(Cc3ccccc3F)C2)nc1 (configuration not stated) | -130% |
| CCOc1cccc(CCNC(=O)NC2CCc3[nH]ncc3C2)n1 (configuration not stated) | 4.598% |
| Cc1cc(CNC(=O)NCC(O)c2cccc(F)c2)no1 (configuration not stated) | -1.718% |
| CC(C)(C)c1cnc(CN2CCCS(=O)(=O)CC2)o1 | -0.7322% |
| Cc1cnn(CC2CCCN2C(=O)Cc2c(C)noc2Cl)c1 (configuration not stated) | 116% |
| Cn1cc(CNCC2(O)CCCCC2)c(-c2cccnc2)n1 | 2.797% |
| COc1cccc(S(=O)(=O)NC(=O)COC2CCCCC2)c1 | 79.48% |
| CCCc1nnc(N2CCCC(c3nnc(Cn4ccnc4)n3C)C2)s1 (configuration not stated) | 0.1518% |
| COC(C)(C)CC(C)NCc1nncn1C1CCCCC1 (configuration not stated) | -17.97% |
| Cc1cccc(CN2CC[C@@H]3O[C@@H](C(=O)N4CCN(C)CC4)C[C@@H]32)c1 | 93.61% |
| CN1CC(c2ccccc2)CC12CCN(C(=O)c1ccc(Cl)cn1)CC2 (configuration not stated) | -6.025% |
| Cc1ccsc1C(=O)N1Cc2ncn(C)c2C(COCC2CC2)C1.O=C(O)C(F)(F)F (configuration not stated) | 46.58% |
| FC(F)(F)C1CN(Cc2cccc(OCc3ccccn3)c2)CCO1 (configuration not stated) | 94.94% |

| Compound | Percent Effect |
| --- | --- |
| COCCc1noc(CN2CCCC2Cn2nc(C)nc2C)n1 (configuration not stated) | 103.9% |
| CNc1ncc(CN2CCCC2c2[nH]ncc2C(=O)N(C)C)cn1 (configuration not stated) | 118.3% |
| CC(C)[C@@H]1CN(C(=O)CN(C)Cc2ccc(F)cc2)C[C@H]1C(=O)O | -17.02% |
| CCn1c(C)nnc1CN(C)C1CCN(Cc2ccccn2)C1 (configuration not stated) | 15.92% |
| CNS(=O)(=O)CCCN1CCCC1c1noc(C2CC2)n1 (configuration not stated) | -1.215% |
| Cn1nccc1NCc1cc2cc(F)ccc2o1 | 98.61% |
| CCCSc1ccccc1NC(=O)N1CCC(N2CCSCC2)CC1 | -2.644% |
| CC(C)C[C@@H]1N[C@H](C(=O)NC2CCOCC2)Cc2c[nH]c3cccc1c23 | -3.699% |
| CCC(=O)NC1CCCN(C(=O)Nc2cccc(COC(C)C)c2)C1 (configuration not stated) | -15.38% |
| Cc1ccc(NC(=O)CN2CCCNC2=O)c(SC(F)(F)F)c1 | -6.443% |
| CC(=O)c1cn(CC(=O)N2CCC(O)(CO)CC2)c2ccccc12 | -13.61% |
| Cc1nccn1C1CCCN(C(=O)c2ccc(N(C)C)nn2)C1 (configuration not stated) | 121.5% |
| CSCCC(=O)N1CCC(Oc2cc(C)ccc2F)(C(=O)O)CC1 | 3.058% |
| O=C(CCc1ccccn1)N1CCCC1 | 132.5% |
| CCCNC(=O)CCNC(=O)N1CCc2c(F)ccc(F)c2C1 | -1.074% |
| COc1cccc2c1OCC(CNc1ccc(C)nn1)C2 (configuration not stated) | -0.7094% |
| c1ccc(CCN2CCCC2c2cncc(Nc3nncs3)n2)cc1 (configuration not stated) | 77.51% |
| N#Cc1cccnc1NCc1ccc(S(=O)(=O)NCC2CCCO2)cc1 (configuration not stated) | 8.527% |
| CC[C@@H]1N(Cc2ccc(F)cc2)CCC[C@]12CCC(=O)N2C.O=C(O)C(F)(F)F | 88.6% |
